Bioassay records: PubChem, National Center for Advancing Translational Sciences (NCATS)
Only some compounds are listed: those with a hit (about 3.6% of all), similar ones and a draw of the others.
NPSR antag = qHTS Assay for Antagonists of the Neuropeptide S Receptor: cAMP Signal Transduction. AID 1461, 2008. Q6W5P4. hit rate 1% among 220,000. CHO-NPSR cells, cAMP TR-FRET, antagonist mode. Potency, µM (highest dose often 38.3 µM), actives largely listed as inhibitors; also: nearly all actives have a fitted effect of over 50% in size
Target sequence (Q6W5P4 whole entry, looked up): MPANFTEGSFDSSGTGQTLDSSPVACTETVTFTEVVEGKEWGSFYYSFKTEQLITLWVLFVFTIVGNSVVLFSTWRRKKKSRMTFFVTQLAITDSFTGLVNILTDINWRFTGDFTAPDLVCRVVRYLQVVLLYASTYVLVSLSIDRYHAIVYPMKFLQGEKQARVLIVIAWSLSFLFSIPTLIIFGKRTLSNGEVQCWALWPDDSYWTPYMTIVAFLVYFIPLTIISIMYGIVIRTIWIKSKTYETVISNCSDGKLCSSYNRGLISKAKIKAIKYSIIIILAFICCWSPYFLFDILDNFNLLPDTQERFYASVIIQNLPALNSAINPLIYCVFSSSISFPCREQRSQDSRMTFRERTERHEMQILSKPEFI
Sfp inh = qHTS Assay for Inhibitors of Bacillus subtilis Sfp phosphopantetheinyl transferase (PPTase). 4'-phosphopantetheinyl transferase ffp (Bacillus subtilis), Q9F4F7. Biochemical Sfp PPTase activity, qHTS. Potency, µM, usual class: inhibitors. hit rate 3.5% among 310,000. AID 1490, 2009;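 also: the enzyme is Sfp with the accession as filed and its product quenches rhodamine fluorescence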
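Compounds were incubated with enzyme (final 15 nM) for 15 min at room temperature before substrate addition started the reaction. Fluorescence at 525 nm excitation, 598 nm emission was recorded immediately and after 30 minutes.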
KDM4E inh = qHTS Assay for Inhibitors of Human Jumonji Domain Containing 2E (JMJD2E). AID 2147, 2009. Potency, µM (series often up to 57.1 µM), usual class: inhibitors. JMJD2E catalytic domain, FDH-coupled NADH fluorescence (FDH is formaldehyde dehydrogenase). hit rate 1.6% among 230,000; active = well fitted inhibition curve with a large enough effect, not every such curve was filed as active; inconclusive = small, poorly fitted or top-dose-only effect, or another doubt; inactive = no such curve, though single readings can be large or run the other way; also: nearly all actives have a fitted effect of over 50% in size
Target sequence (B2RXH2 1-337 limits assumed): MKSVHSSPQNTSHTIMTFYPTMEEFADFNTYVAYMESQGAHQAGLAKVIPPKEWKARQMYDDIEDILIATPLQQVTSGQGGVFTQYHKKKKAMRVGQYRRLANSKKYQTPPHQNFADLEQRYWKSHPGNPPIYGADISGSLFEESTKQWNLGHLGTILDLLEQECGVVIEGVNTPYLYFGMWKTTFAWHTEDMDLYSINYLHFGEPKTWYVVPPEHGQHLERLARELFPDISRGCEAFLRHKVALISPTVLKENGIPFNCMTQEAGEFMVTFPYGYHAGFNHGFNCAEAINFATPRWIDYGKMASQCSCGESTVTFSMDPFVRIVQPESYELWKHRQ
IMPase Li cell = qHTS Assay for Identifying the Cell-Membrane Permeable IMPase Inhibitors: Potentiation with Lithium | CHO-M1 cells, IP1 TR-FRET (IP-One), carbachol + lithium | Potency, µM (highest dose often 59.4 µM), usual class: inhibitors | hit rate 0.35% among 210,000 | AID 1457, 2008;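 also: IP1 builds up when IMPase is blocked and the TR-FRET signal falls; nearly all actives have a fitted effect of over 50% in size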
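Lithium-sensitised IP1 accumulation assay; M1-expressing CHO cells treated 30 min at 37C with compound. Competitive antibody detection by time-resolved FRET followed a 10 min room-temperature lysis step.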
KAT2A inh = qHTS Assay for Inhibitors of GCN5L2 | GCN5L2 HAT assay, ThioGlo1 CoA-SH fluorescence | hit rate 0.21% among 390,000 | Potency, µM (series often up to 58.9 µM), most hits filed as inhibitors | Histone acetyltransferase KAT2A (Homo sapiens), Q92830 | AID 504327, 2011
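Preincubate 20nM GCN5L2 with compound 15 min, RT → add 50uM ThioGlo1 + 75uM H3(1-25) + 70uM acetyl-CoA → read fluorescence 0 and 20 min. Primary qHTS; fluorescent artifacts likely.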
Epigenetic derep = Quantitative High-Throughput Screen for Regulators of Epigenetic Control; murine LDR cells, GFP reporter derepression, 30 h; AID 1865, 2009; Potency, µM (series often up to 53.9 µM), usual class: activators; hit rate 0.2% among 280,000; also: nearly all actives have a fitted effect of over 60% in size
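Murine LDR cells carrying a silenced, genomically integrated CMV-driven GFP reporter were exposed to compound for 30 hours at 37 C. After PBS washes, GFP-positive cells (20–120 um objects) were counted by laser-scanning microplate cytometry.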
Hits are given with their value; n = inactive; u = inconclusive; x = no result shown; ! = not confirmed by another sample; [ ] = another dose, or the depositor's remark. Unless noted, calls follow the shape of the dose curve; as a rule, active = well fitted curve in the direction sought with a large enough effect; inconclusive = small, poorly fitted or top-dose-only effect, or another doubt; inactive = no such curve, though single readings can be large; an effect the other way counts as inactive or inconclusive.

SMILES	NPSR antag	Sfp inh	KDM4E inh	IMPase Li cell	KAT2A inh	Epigenetic derep
COc1ccccc1-n1c(CCn2nc(C)c(Br)c2C)n[nH]c1=S	n	u	n	n	n	n
COc1cc(OC)cc(C2=Nn3c(nnc3-c3cccc(OC)c3)SC2)c1	x	n	x	x	x	x
O=C(NC(=S)Nc1nc(-c2ccccc2)cs1)c1ccco1	n	50µM	n	n	n	n
Cn1c(=O)[nH]c(=O)c2c1nc(Br)n2C/C=N/Nc1ccccc1	n	56.2µM	n	n	n	n
CC[C@H](C)[C@H](NC(=O)[C@H](CCC(=O)O)NC(=O)CNC(=O)[C@@H](NC(=O)[C@@H]1CCCN1C(=O)[C@@H](NC(=O)[C@@H]1CCCN1C(=O)[C@@H]1CCCN1C(=O)[C@H](CC(N)=O)NC(=O)[C@H](CC(N)=O)NC(=O)[C@@H](NC(=O)[C@H](CCSC)NC(=O)[C@H](Cc1c[nH]c2ccccc12)NC(=O)CNC(=O)[C@@H](NC(=O)[C@H](CCC(N)=O)NC(=O)[C@@H](N)CCC(=O)O)[C@@H](C)CC)[C@@H](C)O)[C@@H](C)CC)C(C)C)C(=O)O	x	n	x	x	n	x
COc1cc2oc(=O)c3c4c(cc5ccc(c1CCN(C)C)c2c53)OCO4	x	n	u	n	x	n
O=C1c2ccc(-c3ccc(F)cc3OCc3ccccc3)cc2S(=O)(=O)c2cccc(C(=O)N3CCN(c4ncc(Br)cn4)CC3)c21	x	x	x	x	n	x
CCN(CC)c1ccc(/C=N/NC(=O)OC)c(O)c1	n	n	12.6µM	n	n	n
CSc1cccc(NC(=S)N2CCC(N(C)C(C)C)CC2)c1	n	n	n	n	n	n
c1ccc(Cn2nnnc2C(c2ccncc2)N2CCOCC2)cc1 (stereo unspecified)	n	n	n	n	n	n
COC(=O)N1C(c2ccccc2)=Cc2ccccc2C1CC(C)=O (stereo unspecified)	x	n	n[11.4 µM]	n	x	x
Cc1ccccc1CNC(=O)C1=Cc2ccccc2OC1	x	x	x	x	n	n
C=CCSc1nc2c(N)ncnc2n1[C@@H]1O[C@H](CO)[C@@H](O)[C@@H]1O	x	x	x	n	x	x
N=C1/C(=C/c2cccn2Cc2ccc(Cl)cc2)C(=O)N=C2SC=CN12	n	40µM	n	n	n	u
CCNC(=O)CCSc1nnc(-c2ccc(O)cc2)o1	x	x	x	x	n	n
Oc1cccc(/C=N/Nc2cccc3cccnc23)c1	n	45µM	u	n	n	n
Oc1ccccc1N=Cc1ccc[nH]1	n	25µM	n	n	n	n
Cn1sc(=O)n(Cc2ccccc2)c1=O	x	0.141µM	x	x	20µM	x
CCCCC1NC(C(=O)O)CS1 (stereo unspecified)	n	u	n	n	n	n
COc1ccc(NC(=O)CCS(=O)(=O)c2ccc3nc(C)sc3c2)cc1Cl	x	x	x	x	n	n
Cc1ccc(-n2c(O)c(C=Nc3ccc4c(c3)OCO4)c3ccccc3c2=O)cc1C	n	35µM	n	n	n	u
COc1ccc(NC(=O)CSc2nnc(Cc3cccs3)n2C)cc1	x	x	x	x	n	x
Cn1c(CNc2ccccc2O)nc2ccccc21	n	45µM	u	n	n	n
CCCCc1nc2c(c3c1C[C@H](C)OC3)CN(C(=O)c1cccnc1)CC2	x	n	n[11.4 µM]	n	x	x
CCCC(=O)NC(c1ccc(OC)cc1)c1ccc2cccnc2c1O (stereo unspecified)	n	n	22µM	n	n	3.5µM
SMILES	NPSR antag	Sfp inh	KDM4E inh	IMPase Li cell	KAT2A inh	Epigenetic derep
CC1=C(C(=O)Nc2ccccc2C)C(c2cccnc2)n2nc(SCc3ccccc3)nc2N1 (stereo unspecified)	x	x	x	x	n	n
C/C(CC(=O)NC(C)(C)C)=N\NC(N)=S	n	35µM	n	n	n	n
O=C(Oc1coc(CSc2ncccn2)cc1=O)c1ccc(Br)o1	u	n	n	n	n	n
N#Cc1sc(=O)[nH]c1Cl	x	50.1µM	x	x	x	x
CC1CCCN(C(c2ccccc2)c2sc3ncnn3c2O)C1 (stereo unspecified)	n	n	n	n	n	n
Cn1c(=S)c2[nH]c(SCCN3CCCC3)nc2n(C)c1=O	n	40µM	u	n	n	n
S=C(S)NCCCn1ccnc1	x	x	x	n	x	x
CC(O)C#C[Si](C)(C)c1ccccc1 (stereo unspecified)	x	n	n	n	x	n
O=NCc1ccc([N+](=O)[O-])o1	x	n	x	x	n	x
Cc1ccc(Cl)cc1NC(=O)C[n+]1ccc(Cc2ccc([N+](=O)[O-])cc2)cc1	n	44.7µM	n	n	n	n
COc1cc(C(=O)Nc2nc(-c3cc(C)ccc3C)c(C)s2)ccc1OCC(=O)Nc1ccc(F)cc1	u	n	n	u	n	n
O=C(NC1(C(F)(F)F)NC(=O)N(Cc2ccco2)C1=O)c1cccs1 (stereo unspecified)	n	35.5µM	n	n	n	n
COc1ccc2[nH]c(=O)c(C(c3nnnn3C(C)(C)C)N(Cc3ccco3)CC3CCCO3)cc2c1 (stereo unspecified)	u	n	u	16µM	n	n
Cc1cc(C)nc(SCC(=O)NC2=NC(=O)C(C)S2)n1 (stereo unspecified)	n	22.4µM	n	n	n	n
O=c1cc(N2CCCCC2)c(-c2ccccc2)nn1Cc1ccc(Cl)cc1Cl	u	u	n	n	n	n
CCCS(=O)(=O)c1c(S(=O)(=O)CCC)c2c(N)cccn2c1C(=O)OC	n	28µM	u	n	n	n
NC(=O)OC[C@H](O)COc1ccc(Cl)cc1	x	n	n	n	14.1µM	n
CCOC(=O)c1c(N)sc2c1CCC(C)C2 (stereo unspecified)	n	50µM	u	n	n	n
Cc1ccc(-n2c(N)c(C(=O)NCc3ccco3)sc2=S)cc1	n	u	n	n	n	n
Oc1ccc(C2=NN(c3ccccc3)C(c3ccc(F)cc3)C2)cc1 (stereo unspecified)	x	n	x	x	n	x
Cc1cccc(-n2c(=O)[nH]c3c(C(N)=O)nc(-c4ccccc4Cl)nc32)c1	u	n	1.8µM	n	n	n
CCOc1ccccc1CNC(=O)CN1C(=O)CCn2nc(-c3cn(C)c4ccccc34)cc21	x	x	x	x	n	n
CC12C=C(/C=C/c3ccc(F)cc3)C(C)(C1)C(c1ccc(F)cc1)CC2=O (stereo unspecified)	x	u	x	x	x	n[10.1 µM]
COC(=O)c1ccc2c(c1)C(C)(C)C(/C=C/c1ccccc1O)=[N+]2C	n	11.2µM	u	n	u	n
COc1ccc(CC(=O)Nc2ccc(C(C)=O)cc2)cc1	n	50.1µM	n	n	n	n
O=C(CSc1nc(-c2ccccc2)nc2ccccc12)Nc1nccs1	n	n	n	25µM	n	n
